Assay results reported in PubChem BioAssay (Tox21).
Where “and” joins values, the source holds several entries; their conditions need not be identical. Identical values can stand only once. Calls of active or inactive are those of the source. Unless noted, calls come from the whole dose curve; as a rule, active = well fitted curve in the direction sought with a large enough effect in the repeat runs; inconclusive = weak or mixed curves; inactive = no such curve, though single readings can be large; an effect the other way counts as inactive or inconclusive.

Key:
[1] = qHTS assay to identify small molecule antagonists of the thyroid receptor (TR) signaling pathway - cell viability counter screen (AID 743064); note: nearly all actives have a fitted effect of over 50% in size; note: potency is the fitted concentration of half-maximal effect
Outline: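 Fluorescence from CellTiter-Fluor, added after 23.5 h exposure at 37 °C, reported viability of GH3.TRE-Luc cells co-treated with compound and 1 nM T3. Measured in the same wells as the luciferase TR readout.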

[2] = qHTS assay to identify small molecule antagonists of the thyroid receptor (TR) signaling pathway (AID 743065); note: nearly all actives have a fitted effect of over 55% in size; note: potency is the fitted concentration of half-maximal effect
Outline: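 GH3.TRE-Luc rat pituitary cells (two TREs driving luciferase) were dosed with compound, then stimulated with 1 nM T3 (final) for 23.5 h at 37 C. ONE-Glo luminescence was the read-out, with CellTiter-Fluor fluorescence as the cytotoxicity counter-screen.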

[3] = test system: thyroid hormone receptor (rat, GH3 cells); assay: qHTS assay to identify small molecule agonists of the thyroid receptor (TR) signaling pathway (AID 743066; calls by dose curve)
[4] = target: Estrogen receptor (Homo sapiens) (UniProt P03372); assay: qHTS assay to identify small molecule antagonists of the estrogen receptor alpha (ER-alpha) signaling pathway (AID 743069; active = well fitted curve in the direction sought with a large enough effect in the signal ratio in the repeat runs, not every such curve was filed as active; inconclusive = weak or mixed curves, or effect the other way; inactive = no such curve, though single readings can be large or run the other way; the % refers to the signal ratio; note: potency is the fitted concentration of half-maximal effect)
Estrogen receptor (Homo sapiens), sequence (P03372 whole entry, looked up): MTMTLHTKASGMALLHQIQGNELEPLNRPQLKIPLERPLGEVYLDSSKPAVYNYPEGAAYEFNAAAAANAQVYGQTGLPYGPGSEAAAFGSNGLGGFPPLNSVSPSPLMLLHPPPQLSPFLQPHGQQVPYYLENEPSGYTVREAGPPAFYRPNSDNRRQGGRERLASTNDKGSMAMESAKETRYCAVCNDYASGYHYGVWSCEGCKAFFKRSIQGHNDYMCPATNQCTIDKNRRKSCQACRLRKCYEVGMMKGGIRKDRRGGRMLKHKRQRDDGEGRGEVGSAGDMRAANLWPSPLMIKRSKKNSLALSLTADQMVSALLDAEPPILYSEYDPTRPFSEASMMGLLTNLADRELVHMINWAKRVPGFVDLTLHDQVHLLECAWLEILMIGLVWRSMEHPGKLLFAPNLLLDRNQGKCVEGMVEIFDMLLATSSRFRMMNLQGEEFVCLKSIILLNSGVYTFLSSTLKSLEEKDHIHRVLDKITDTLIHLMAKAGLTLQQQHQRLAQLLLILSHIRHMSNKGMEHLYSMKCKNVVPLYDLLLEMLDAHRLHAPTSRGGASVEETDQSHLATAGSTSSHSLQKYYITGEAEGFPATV
Outline: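 Reporter cells (ER-alpha-bla, HEK293 background) are conditioned overnight in stripped-serum medium (2% charcoal-stripped FBS). Compound and 17beta-estradiol exposure runs 18 hr at 37C, 5% CO2.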

[5] = target: Estrogen receptor (Homo sapiens) (UniProt P03372); assay: qHTS assay to identify small molecule agonists of the estrogen receptor alpha (ER-alpha) signaling pathway (AID 743075; calls by dose curve;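 note: HEK293 GripTite cells with ER-alpha and UAS-driven beta-lactamase reporter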; note: potency is the fitted concentration of half-maximal effect); conditions: HEK293 ER-alpha-UAS-bla, beta-lactamase FRET ratio, 18 h; activation: at 70.1 µM (top of the series)
[6] = target: Estrogen receptor (Homo sapiens) (UniProt P03372); assay: qHTS assay to identify small molecule agonists of the estrogen receptor alpha (ER-alpha) signaling pathway using the BG1 cell line (AID 743079); conditions: BG1Luc4E2 cells, ERE-luciferase agonist, 22 h; note: nearly all actives have a fitted effect of over 20% in size; note: potency is the fitted concentration of half-maximal effect
[7] = qHTS assay to identify small molecule antagonists of the estrogen receptor alpha (ER-alpha) signaling pathway using the BG1 cell line (AID 743080; calls by dose curve; note: nearly all actives have a fitted effect of over 25% in size; note: potency is the fitted concentration of half-maximal effect)
Outline: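 Antagonist mode: compounds in DMSO were pinned onto BG1-Luc-4E2 cells alongside 17beta-estradiol agonist, incubated 21.5 h, and ERE-driven luciferase measured with ONE-Glo. Cytotoxicity was multiplexed using CellTiter-Fluor fluorescence.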

[8] = qHTS assay to identify small molecule antagonists of the estrogen receptor alpha (ER-alpha) signaling pathway using the BG1 cell line - cell viability counter screen (AID 743081);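 note: compound given together with 17beta-estradiol as the ER stimulus; nearly all actives have a fitted effect of over 45% in size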; note: potency is the fitted concentration of half-maximal effect
[9] = qHTS assay to identify small molecule antagonists of the estrogen receptor alpha (ER-alpha) signaling pathway - cell viability counter screen (AID 743074; calls by dose curve;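 note: HEK293 cells carrying ER-alpha-UAS-bla reporter stimulated with 17beta-estradiol; nearly all actives have a fitted effect of over 45% in size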; note: potency is the fitted concentration of half-maximal effect)
[10] = target: Aromatase (Homo sapiens) (UniProt P11511); assay: qHTS assay to identify aromatase inhibitors (AID 743083); note: nearly all actives have a fitted effect of over 55% in size; note: potency is the fitted concentration of half-maximal effect
Aromatase (Homo sapiens), sequence (P11511 whole entry, looked up): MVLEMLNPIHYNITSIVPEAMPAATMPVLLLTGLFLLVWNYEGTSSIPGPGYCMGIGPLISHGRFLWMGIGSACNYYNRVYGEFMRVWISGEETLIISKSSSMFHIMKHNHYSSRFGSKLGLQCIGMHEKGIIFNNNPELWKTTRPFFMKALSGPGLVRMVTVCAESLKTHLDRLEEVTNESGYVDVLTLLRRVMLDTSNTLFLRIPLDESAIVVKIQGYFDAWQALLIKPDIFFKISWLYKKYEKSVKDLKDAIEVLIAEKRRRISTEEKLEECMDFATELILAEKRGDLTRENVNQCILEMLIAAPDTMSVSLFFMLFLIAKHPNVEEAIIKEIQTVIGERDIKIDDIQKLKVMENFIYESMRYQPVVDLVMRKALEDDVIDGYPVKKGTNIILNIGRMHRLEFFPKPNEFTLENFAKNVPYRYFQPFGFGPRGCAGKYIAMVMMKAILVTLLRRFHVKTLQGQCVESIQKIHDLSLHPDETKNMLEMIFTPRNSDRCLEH
% is set by controls: 0 for no effect and ±100 for the full control effect.

O=CC=C(c1ccccc1)c1ccccc1
inactive: Potency [3] | Potency [5] | activation ([6]; at 95 µM (top of the series)) -5.89% | Potency [8]
active: Potency [1] 34.7 µM | Potency [2] 13.8 µM | Potency [4] 27.8 µM [inconclusive] | Potency [7] 69.1 µM

Cc1cccc2c1cc1ccc3cccc4ccc2c1c34
inactive: Potency [1] | Potency [2] | Potency [3] | Potency [9] | activation ([6]; at 95 µM (top of the series)) 15.8% | Potency [7] | Potency [10]

Oc1ccc(Cl)cc1Sc1cc(Cl)ccc1O
active: Potency [1] 11.9 µM and 7.68 µM | Potency [2] 5.96 µM and 2.73 µM | Potency [9] 19 µM and 38.8 µM | Potency [10] 26.6 µM and 27.3 µM
inactive: Potency [3] | Potency [5] | Potency [7] | Potency [8]

O=C(OC[C@H]1O[C@@H](OC(=O)c2cc(O)c(O)c(OC(=O)c3cc(O)c(O)c(O)c3)c2)[C@H](OC(=O)c2cc(O)c(O)c(OC(=O)c3cc(O)c(O)c(O)c3)c2)[C@@H](OC(=O)c2cc(O)c(O)c(OC(=O)c3cc(O)c(O)c(O)c3)c2)[C@@H]1OC(=O)c1cc(O)c(O)c(OC(=O)c2cc(O)c(O)c(O)c2)c1)c1cc(O)c(O)c(OC(=O)c2cc(O)c(O)c(O)c2)c1
active: Potency [1] 3.35 µM and 16.5 µM | Potency [2] 3.76 µM and 16.5 µM | Potency [9] 6.74 µM | Potency [8] 21.1 µM
inactive: Potency [3]

NNc1nc(-c2ccccc2)cs1
inactive: Potency [3] | Potency [9] | Potency [5] | activation ([6]; at 95 µM (top of the series)) 7.73% | Potency [7] | Potency [10]
active: Potency [1] 31.5 µM | Potency [2] 14.1 µM

C[C@]12CCC(=O)C=C1CC[C@@H]1[C@@H]2[C@@H](O)C[C@@]2(C)[C@H]1CC[C@]2(O)C(=O)COC(=O)CCC(=O)O
inactive: Potency [1] | Potency [2] | Potency [3] | Potency [9] | Potency [5] | activation ([6]; at 70.3 µM (top of the series)) 9.99% | Potency [10]

CC(C)(C)c1ccc(C(=O)O)cc1
inactive: Potency [1] | Potency [2] | Potency [3] | Potency [9] | Potency [8] | Potency [10]

O=C(OCC1CO1)C1CCCCC1C(=O)OCC1CO1 (configuration not stated)
inactive: Potency [3] | Potency [9]
active: Potency [1] 54.5 µM | Potency [2] 27.3 µM

CN(C)c1ccc(C2(c3ccc(N(C)C)cc3)OC(=O)c3cc(N(C)C)ccc32)cc1
inactive: Potency [1] | Potency [2] | Potency [3] | Potency [9] | activation ([6]; at 70.3 µM (top of the series)) -6.04% | Potency [7] | Potency [8] | Potency [10]
active: Potency [5] 21.8 µM [inconclusive]

CCCCCCC[N+](CC)(CC)CCCCc1ccc(Cl)cc1
active: Potency [2] 12.7 µM | Potency [9] 8.11 µM
inactive: Potency [1] | Potency [3] | Potency [5] | Potency [8]

Nc1ccc(N)c2ccccc12
active: Potency [1] 30.6 µM | Potency [2] 48.5 µM | Potency [9] 21.8 µM | Potency [8] 5.44 µM
inactive: Potency [3] | Potency [5]

N=C1N=C(N)c2ccccc21
active: Potency [1] 21.7 µM | Potency [2] 15.4 µM | Potency [10] 38.6 µM
inactive: Potency [3] | Potency [9] | Potency [5] | activation ([6]; at 70.3 µM (top of the series)) 3.41% | Potency [8]

Clc1ccc2cc3ccccc3cc2c1
inactive: Potency [1] | Potency [2] | Potency [3] | Potency [4] | Potency [9] | Potency [8] | Potency [10]

CC1=NC(C)OC1C (configuration not stated)
inactive: Potency [1] | Potency [2] | Potency [3] | Potency [9] | Potency [5] | Potency [7] | Potency [8] | Potency [10]

CS(=O)(=O)CCNCc1ccc(-c2ccc3ncnc(Nc4ccc(OCc5cccc(F)c5)c(Cl)c4)c3c2)o1
inactive: Potency [1] | Potency [2] | Potency [3] | Potency [4] | Potency [5] | Potency [7] | Potency [8] | Potency [10]

CC/C(=C(\c1ccc(O)cc1)c1ccc(OCCN(C)C)cc1)c1ccccc1
inactive: Potency [3]
active: Potency [1] 5.46 µM | Potency [2] 12.2 µM | Potency [9] 39 µM | Potency [8] 68.7 µM | Potency [10] 0.0217 µM

O=C1C=CC(=O)N1c1ccc(Cc2ccc(N3C(=O)C=CC3=O)cc2)cc1
inactive: Potency [3] | Potency [8]
active: Potency [1] 10.9 µM | Potency [2] 8.63 µM | Potency [9] 21.9 µM | Potency [10] 9.69 µM

O=C1c2ccccc2Cc2ccccc21
inactive: Potency [2] | Potency [3] | Potency [9] | Potency [10]
active: Potency [1] 5.49 µM | Potency [6] 7.75 µM

NNc1nc(-c2ccc([N+](=O)[O-])cc2)cs1
active: Potency [1] 68.6 µM | Potency [2] 30.6 µM | Potency [9] 15.5 µM | Potency [8] 54.5 µM | Potency [10] 43.3 µM
inactive: Potency [3] | Potency [5]

CCOC(=O)O[C@]1(C(=O)OCCl)CC[C@H]2[C@@H]3CCC4=CC(=O)C=C[C@]4(C)[C@H]3[C@@H](O)C[C@@]21C
inactive: Potency [1] | Potency [2] | Potency [3] | Potency [9] | Potency [8] | Potency [10]

O=C(O)c1ccc(Cl)c(Cl)c1
inactive: Potency [1] | Potency [2] | Potency [3] | Potency [9] | Potency [5] | activation ([6]; at 70.3 µM (top of the series)) -5.68% | Potency [7] | Potency [8] | Potency [10]

CCCN(CCC)C(=O)C(CCC(=O)OCCCN1CCN(CCOC(=O)Cc2c(C)n(C(=O)c3ccc(Cl)cc3)c3ccc(OC)cc23)CC1)NC(=O)c1ccccc1 (configuration not stated)
inactive: Potency [9] | Potency [7] | Potency [8]
active: Potency [1] 13.3 µM | Potency [2] 26.6 µM | Potency [5] 7.56 µM [activator] | Potency [6] 0.211 µM

CN1CCC(Nc2ncc3ncnc(Nc4ccc(F)c(Cl)c4)c3n2)CC1
active: Potency [1] 11.9 µM | Potency [2] 9.44 µM
inactive: Potency [9]

O=S1(=O)CC(Cl)(Cl)C(Cl)(Cl)C1
active: Potency [1] 1.93 µM | Potency [2] 1.37 µM | Potency [4] 21.9 µM [inconclusive] | Potency [9] 49 µM | Potency [5] 12.3 µM [inconclusive] | Potency [8] 30.6 µM | Potency [10] 1.93 µM
